One sequence from article PMC7862700, “An all-to-all approach to the identification of sequence-specific readers for epigenetic DNA modifications on cytosine” can be followed below.

What all share (assay): DAPPL (digital affinity profiling via proximity ligation, sequencing); 10 mM Tris-HCl pH 7.5, 50 mM NaCl, 1 mM DTT, 4% glycerol, room temperature, 30 min; GST-TFs on glutathione beads, 16-mer random dsDNA library, 0.1% formaldehyde crosslink after washing; high values mean tight binding
The target in one assay is T1, FEV (Homo sapiens, UniProt Q99581 1-238).
T1 sequence: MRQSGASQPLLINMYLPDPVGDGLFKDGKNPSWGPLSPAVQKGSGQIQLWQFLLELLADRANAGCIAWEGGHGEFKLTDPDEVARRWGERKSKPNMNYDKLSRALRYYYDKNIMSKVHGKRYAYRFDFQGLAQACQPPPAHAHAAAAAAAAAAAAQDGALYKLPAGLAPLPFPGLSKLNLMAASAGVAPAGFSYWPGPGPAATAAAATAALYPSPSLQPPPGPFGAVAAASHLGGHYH
The conditions noted are these: protein: recombinant; tags: N-terminal GST; dsDNA, one strand shown. The essentials: (§1)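 Human transcription factors carrying a GST fusion were produced in yeast, bound to glutathione beads, tagged with DNA barcodes and pooled together with a tag-only sample. Each pool was held with 200 nmole of a random double-stranded 16-mer DNA library in Tris/NaCl/DTT/glycerol buffer for 30 min at room temperature, then washed, crosslinked in 0.1% formaldehyde, proximity-ligated with BsaI/T4 ligase (1 h, 37 °C), PCR-amplified and sequenced on an Illumina NextSeq500. Binding signal is the read frequency of each hexamer for a given factor divided by its frequency in the tag-only sample.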

The next assay concerns the target ETV5 (Homo sapiens, UniProt P41161 1-510). The following applies: protein: recombinant; tags: N-terminal GST; dsDNA, one strand shown. The method in brief: as §1
The next assay has as its target HSF1 (Homo sapiens, UniProt Q00613 1-529). The following applies: protein: recombinant; tags: N-terminal GST; chain copies: 3; dsDNA, one strand shown. The method in brief: as §1
The target of another assay is T2, SPIC (Homo sapiens, UniProt Q8N5J4 1-248).
T2 sequence: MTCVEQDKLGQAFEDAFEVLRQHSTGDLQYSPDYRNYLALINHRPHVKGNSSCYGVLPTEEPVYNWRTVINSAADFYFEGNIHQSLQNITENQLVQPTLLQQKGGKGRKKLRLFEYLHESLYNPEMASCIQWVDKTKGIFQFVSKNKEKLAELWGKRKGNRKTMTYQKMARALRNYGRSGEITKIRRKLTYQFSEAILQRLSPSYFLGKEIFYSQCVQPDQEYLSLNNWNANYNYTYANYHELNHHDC
The conditions noted are these: protein: recombinant; tags: N-terminal GST; dsDNA, one strand shown. The essentials:
as §1

For a further assay, the target named is ELF4 (Homo sapiens, UniProt Q99607 1-663). The conditions noted are these: protein: recombinant; tags: N-terminal GST; dsDNA, one strand shown. The method in brief:
as §1

A further assay has as its target T3, ELK4 (Homo sapiens, UniProt P28324-2 1-405).
T3 sequence: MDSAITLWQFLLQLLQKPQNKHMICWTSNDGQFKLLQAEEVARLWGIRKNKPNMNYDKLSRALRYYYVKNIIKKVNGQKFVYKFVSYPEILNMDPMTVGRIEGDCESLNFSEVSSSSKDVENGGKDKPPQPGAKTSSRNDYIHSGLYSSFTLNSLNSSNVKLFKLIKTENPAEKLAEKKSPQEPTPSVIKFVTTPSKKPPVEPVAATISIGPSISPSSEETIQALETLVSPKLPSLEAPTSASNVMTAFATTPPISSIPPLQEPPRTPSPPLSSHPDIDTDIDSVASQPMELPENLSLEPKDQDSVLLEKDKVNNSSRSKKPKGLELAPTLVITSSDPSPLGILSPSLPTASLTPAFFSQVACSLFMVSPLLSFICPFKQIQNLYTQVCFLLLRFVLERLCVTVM
The conditions noted are these: protein: recombinant; tags: N-terminal GST; dsDNA, one strand shown. The essentials:
as §1

The target in another assay is T4, ETV2 (Homo sapiens, UniProt O00321 1-342).
T4 sequence: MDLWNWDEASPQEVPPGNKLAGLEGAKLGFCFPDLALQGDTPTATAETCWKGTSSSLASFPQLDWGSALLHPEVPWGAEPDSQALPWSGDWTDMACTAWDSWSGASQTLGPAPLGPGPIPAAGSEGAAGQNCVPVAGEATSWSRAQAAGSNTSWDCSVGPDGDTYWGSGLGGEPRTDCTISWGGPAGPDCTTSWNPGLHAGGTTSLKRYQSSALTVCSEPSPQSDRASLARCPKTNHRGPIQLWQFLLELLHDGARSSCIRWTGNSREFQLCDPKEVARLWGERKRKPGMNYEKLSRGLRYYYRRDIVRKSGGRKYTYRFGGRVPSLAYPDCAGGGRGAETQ
The following applies: protein: recombinant; tags: N-terminal GST; dsDNA, one strand shown. The essentials: as §1

The target of a further assay is T5, ELF3 (Homo sapiens, UniProt P78545 1-371).
T5 sequence: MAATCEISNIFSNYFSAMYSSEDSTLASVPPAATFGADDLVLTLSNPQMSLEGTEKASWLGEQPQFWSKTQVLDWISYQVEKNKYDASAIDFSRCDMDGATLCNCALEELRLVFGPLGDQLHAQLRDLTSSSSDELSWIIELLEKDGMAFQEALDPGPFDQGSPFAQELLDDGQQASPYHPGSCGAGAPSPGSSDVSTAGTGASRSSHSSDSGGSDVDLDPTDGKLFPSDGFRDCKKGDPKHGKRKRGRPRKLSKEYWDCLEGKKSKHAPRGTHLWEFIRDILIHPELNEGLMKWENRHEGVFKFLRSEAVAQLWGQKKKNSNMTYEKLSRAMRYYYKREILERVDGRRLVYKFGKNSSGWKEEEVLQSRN
The following applies: protein: recombinant; tags: N-terminal GST; dsDNA, one strand shown. The method in brief:
as §1

For the next assay, the target named is CRX (Homo sapiens, UniProt O43186 1-299). The following applies: protein: recombinant; tags: N-terminal GST; dsDNA, one strand shown. The method in brief: as §1
The target in the next assay is ETV1 (Homo sapiens, UniProt P50549 1-477). The following applies: protein: recombinant; tags: N-terminal GST; dsDNA, one strand shown. The method in brief: as §1
The next assay addresses T6, ERF (Homo sapiens, UniProt P50548 1-548).
T6 sequence: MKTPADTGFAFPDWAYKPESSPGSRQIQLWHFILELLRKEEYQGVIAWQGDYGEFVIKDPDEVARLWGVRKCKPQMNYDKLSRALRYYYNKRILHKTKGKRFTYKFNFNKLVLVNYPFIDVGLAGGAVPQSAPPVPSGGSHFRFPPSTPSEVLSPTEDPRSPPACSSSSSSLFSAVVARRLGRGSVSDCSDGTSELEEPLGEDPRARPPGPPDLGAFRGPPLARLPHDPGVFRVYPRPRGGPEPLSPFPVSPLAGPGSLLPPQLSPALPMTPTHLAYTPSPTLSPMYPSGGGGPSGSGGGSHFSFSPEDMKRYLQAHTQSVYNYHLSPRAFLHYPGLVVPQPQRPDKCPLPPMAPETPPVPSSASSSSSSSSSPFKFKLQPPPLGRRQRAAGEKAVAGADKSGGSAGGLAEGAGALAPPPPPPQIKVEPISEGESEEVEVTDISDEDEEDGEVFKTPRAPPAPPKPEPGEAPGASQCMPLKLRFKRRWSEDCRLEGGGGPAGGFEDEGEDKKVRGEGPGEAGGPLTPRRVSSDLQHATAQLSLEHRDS
The conditions noted are these: protein: recombinant; tags: N-terminal GST; dsDNA, one strand shown. The method in brief: as §1

The next assay deals with T7, ETV3L (Homo sapiens, UniProt Q6ZN32 1-361).
T7 sequence: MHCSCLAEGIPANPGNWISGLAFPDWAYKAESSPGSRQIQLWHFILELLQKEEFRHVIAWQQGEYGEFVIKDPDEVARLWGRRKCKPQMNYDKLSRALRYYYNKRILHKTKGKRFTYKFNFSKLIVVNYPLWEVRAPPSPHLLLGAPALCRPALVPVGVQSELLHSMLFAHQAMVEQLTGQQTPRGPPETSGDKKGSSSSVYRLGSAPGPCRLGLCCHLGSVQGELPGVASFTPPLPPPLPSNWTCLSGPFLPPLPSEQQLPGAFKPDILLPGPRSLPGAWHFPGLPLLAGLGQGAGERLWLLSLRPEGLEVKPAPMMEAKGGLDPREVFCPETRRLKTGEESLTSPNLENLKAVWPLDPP
The conditions noted are these: protein: recombinant; tags: N-terminal GST; dsDNA, one strand shown. The essentials: as §1

The next assay has as its target T8, ETS2 (Homo sapiens, UniProt P15036 1-469).
T8 sequence: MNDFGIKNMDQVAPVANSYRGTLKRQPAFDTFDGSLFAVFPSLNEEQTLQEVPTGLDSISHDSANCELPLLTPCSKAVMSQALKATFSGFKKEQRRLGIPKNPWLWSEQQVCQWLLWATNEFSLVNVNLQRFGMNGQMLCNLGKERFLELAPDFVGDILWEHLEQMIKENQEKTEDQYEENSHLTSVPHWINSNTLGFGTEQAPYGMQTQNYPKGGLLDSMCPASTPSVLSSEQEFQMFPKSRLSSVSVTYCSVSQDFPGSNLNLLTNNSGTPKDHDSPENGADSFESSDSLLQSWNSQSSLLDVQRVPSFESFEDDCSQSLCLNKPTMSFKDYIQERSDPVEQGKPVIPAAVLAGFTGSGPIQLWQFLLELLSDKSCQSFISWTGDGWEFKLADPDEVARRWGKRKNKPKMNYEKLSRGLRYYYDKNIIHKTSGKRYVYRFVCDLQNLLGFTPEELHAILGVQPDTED
The following applies: protein: recombinant; tags: N-terminal GST; dsDNA, one strand shown. The essentials:
as §1

The target in the next assay is T9, SPDEF (Homo sapiens, UniProt O95238 1-335).
T9 sequence: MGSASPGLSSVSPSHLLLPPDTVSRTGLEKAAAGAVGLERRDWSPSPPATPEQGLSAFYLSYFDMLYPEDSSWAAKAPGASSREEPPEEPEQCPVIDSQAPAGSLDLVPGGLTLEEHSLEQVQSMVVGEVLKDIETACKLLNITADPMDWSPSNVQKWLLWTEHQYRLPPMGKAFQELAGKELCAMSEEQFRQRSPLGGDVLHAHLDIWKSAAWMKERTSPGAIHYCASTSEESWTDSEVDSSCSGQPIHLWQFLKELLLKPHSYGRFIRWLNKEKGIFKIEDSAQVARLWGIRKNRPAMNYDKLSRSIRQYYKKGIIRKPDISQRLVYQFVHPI
The following applies: protein: recombinant; tags: N-terminal GST; dsDNA, one strand shown. The essentials: as §1

For the next assay, the target named is T10, ETV7 (Homo sapiens, UniProt Q9Y603 1-341).
T10 sequence: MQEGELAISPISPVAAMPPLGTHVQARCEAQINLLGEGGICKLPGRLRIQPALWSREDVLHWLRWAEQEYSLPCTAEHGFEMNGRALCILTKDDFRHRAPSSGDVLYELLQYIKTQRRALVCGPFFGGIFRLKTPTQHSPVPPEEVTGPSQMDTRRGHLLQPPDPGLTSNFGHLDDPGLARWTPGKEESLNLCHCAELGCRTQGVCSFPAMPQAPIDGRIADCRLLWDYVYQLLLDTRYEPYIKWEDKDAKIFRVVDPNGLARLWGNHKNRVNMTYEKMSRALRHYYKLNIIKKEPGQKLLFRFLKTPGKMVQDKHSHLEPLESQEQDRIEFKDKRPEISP
The conditions noted are these: protein: recombinant; tags: N-terminal GST; dsDNA, one strand shown. The method in brief: as §1

A further assay deals with T11, ELF5 (Homo sapiens, UniProt Q9UKW6-2 1-255).
T11 sequence: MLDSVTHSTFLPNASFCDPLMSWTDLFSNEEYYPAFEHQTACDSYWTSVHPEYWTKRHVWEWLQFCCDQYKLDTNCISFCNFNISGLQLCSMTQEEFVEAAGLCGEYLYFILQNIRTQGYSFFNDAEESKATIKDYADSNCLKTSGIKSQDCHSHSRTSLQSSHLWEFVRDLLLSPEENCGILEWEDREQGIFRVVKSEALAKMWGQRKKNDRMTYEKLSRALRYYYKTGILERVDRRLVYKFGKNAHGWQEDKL
The following applies: protein: recombinant; tags: N-terminal GST; dsDNA, one strand shown. The method in brief: as §1

The target in the next assay is T12, ETV3 (Homo sapiens, UniProt P41162-2 1-143).
T12 sequence: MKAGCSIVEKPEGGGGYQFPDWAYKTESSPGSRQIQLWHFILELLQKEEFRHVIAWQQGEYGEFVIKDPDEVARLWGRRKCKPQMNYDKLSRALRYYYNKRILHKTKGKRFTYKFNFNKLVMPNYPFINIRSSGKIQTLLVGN
The following applies: protein: recombinant; tags: N-terminal GST; dsDNA, one strand shown. The method in brief: as §1

Another assay addresses ETV6 (Homo sapiens, UniProt P41212 1-452). The following applies: protein: recombinant; tags: N-terminal GST; dsDNA, one strand shown. The method in brief: as §1

Sequence of ETV5 (P41161 whole entry): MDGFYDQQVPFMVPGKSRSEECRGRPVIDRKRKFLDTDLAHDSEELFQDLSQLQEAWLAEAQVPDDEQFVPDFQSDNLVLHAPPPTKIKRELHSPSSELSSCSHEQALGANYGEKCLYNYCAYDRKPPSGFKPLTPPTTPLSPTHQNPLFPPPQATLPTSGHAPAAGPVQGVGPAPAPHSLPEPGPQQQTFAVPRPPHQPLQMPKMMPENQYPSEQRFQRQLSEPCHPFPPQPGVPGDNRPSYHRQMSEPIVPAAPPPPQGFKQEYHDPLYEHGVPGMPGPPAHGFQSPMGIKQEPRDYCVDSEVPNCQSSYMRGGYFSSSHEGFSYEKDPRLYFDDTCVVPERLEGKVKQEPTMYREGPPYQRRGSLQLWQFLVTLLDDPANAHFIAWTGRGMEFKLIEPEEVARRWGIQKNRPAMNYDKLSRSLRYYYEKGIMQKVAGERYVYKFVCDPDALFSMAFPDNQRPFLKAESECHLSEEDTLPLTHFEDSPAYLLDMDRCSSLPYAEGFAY
Sequence of ETV6 (P41212 whole entry): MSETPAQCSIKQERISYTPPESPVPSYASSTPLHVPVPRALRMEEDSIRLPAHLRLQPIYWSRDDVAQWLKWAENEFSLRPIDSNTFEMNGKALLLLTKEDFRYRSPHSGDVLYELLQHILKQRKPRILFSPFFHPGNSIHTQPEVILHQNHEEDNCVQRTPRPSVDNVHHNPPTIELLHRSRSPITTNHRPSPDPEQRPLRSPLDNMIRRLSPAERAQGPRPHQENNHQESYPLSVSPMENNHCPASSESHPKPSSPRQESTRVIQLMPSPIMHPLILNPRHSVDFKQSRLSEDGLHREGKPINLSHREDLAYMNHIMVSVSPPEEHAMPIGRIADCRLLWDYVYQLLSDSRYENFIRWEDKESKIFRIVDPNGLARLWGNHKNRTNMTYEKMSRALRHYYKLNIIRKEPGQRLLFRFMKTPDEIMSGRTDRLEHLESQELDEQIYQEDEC
Sequence of CRX (O43186 whole entry): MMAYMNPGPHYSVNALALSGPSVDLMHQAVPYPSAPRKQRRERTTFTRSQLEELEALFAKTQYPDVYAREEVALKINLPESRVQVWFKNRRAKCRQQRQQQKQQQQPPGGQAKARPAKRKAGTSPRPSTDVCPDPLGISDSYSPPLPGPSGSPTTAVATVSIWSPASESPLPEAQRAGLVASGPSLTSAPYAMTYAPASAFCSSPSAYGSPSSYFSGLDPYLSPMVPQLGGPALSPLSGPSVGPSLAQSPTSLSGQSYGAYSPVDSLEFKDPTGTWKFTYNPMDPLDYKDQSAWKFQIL
Sequence of ELF4 (Q99607 whole entry): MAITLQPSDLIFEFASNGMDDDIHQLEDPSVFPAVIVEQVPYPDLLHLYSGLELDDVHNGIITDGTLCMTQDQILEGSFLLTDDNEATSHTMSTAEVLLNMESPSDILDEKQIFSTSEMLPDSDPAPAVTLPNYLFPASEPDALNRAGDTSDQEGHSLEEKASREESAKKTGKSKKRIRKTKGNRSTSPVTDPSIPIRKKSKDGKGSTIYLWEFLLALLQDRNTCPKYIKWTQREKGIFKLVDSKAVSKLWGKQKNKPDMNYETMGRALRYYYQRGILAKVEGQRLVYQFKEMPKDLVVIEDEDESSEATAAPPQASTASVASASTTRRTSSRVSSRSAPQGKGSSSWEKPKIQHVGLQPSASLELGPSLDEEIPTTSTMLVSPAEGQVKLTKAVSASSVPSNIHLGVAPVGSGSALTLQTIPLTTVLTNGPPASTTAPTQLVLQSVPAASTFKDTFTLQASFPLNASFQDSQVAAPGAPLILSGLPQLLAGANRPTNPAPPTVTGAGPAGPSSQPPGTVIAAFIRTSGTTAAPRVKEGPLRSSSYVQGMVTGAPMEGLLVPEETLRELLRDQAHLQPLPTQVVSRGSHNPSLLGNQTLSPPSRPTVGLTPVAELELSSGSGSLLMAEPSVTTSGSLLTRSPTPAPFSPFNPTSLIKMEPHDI
Sequence of HSF1 (Q00613 whole entry): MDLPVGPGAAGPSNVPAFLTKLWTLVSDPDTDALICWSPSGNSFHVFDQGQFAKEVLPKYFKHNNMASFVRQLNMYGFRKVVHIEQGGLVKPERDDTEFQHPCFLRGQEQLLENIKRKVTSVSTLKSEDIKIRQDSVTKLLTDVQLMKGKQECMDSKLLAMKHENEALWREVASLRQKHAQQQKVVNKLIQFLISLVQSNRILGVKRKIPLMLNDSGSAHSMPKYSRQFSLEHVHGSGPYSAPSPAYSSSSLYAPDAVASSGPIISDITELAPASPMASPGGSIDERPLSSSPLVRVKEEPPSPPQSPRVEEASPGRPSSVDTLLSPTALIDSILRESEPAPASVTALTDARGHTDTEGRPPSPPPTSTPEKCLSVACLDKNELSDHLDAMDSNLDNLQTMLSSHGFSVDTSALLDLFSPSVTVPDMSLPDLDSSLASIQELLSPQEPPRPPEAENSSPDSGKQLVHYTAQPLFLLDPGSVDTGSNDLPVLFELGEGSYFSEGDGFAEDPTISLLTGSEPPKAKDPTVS
Sequence of ETV1 (P50549 whole entry): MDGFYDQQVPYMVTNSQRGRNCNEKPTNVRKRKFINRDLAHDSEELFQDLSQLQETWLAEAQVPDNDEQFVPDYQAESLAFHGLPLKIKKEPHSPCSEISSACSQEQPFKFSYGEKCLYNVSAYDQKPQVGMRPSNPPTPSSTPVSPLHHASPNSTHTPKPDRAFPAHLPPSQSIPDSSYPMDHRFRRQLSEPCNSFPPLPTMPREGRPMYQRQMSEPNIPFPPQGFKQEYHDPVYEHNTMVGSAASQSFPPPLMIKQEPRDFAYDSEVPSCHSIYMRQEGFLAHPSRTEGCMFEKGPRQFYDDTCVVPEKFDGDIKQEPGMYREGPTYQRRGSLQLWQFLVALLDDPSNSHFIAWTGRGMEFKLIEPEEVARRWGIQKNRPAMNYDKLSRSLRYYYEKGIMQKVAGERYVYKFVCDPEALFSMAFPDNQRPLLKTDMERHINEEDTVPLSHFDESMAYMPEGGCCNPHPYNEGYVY

As for CATTTA, the binding signal is 1.23 fold enrichment (6-mer frequency, TF over GST control) in the assay with FEV; 1.22 fold enrichment (6-mer frequency, TF over GST control) with ETV5; 1.13 fold enrichment (6-mer frequency, TF over GST control) in the assay with HSF1; 1.17 fold enrichment (6-mer frequency, TF over GST control) with SPIC; 1.14 fold enrichment (6-mer frequency, TF over GST control) with ELF4; 1.17 fold enrichment (6-mer frequency, TF over GST control) with ELK4. For the same sequence, the binding signal in the assay with ETV2 was 1.34 fold enrichment (6-mer frequency, TF over GST control); in the assay with ELF3 it was 1.2 fold enrichment (6-mer frequency, TF over GST control); in the assay with CRX, 1.36 fold enrichment (6-mer frequency, TF over GST control); with ETV1 it was 1.22 fold enrichment (6-mer frequency, TF over GST control); with ERF, 1.23 fold enrichment (6-mer frequency, TF over GST control); with ETV3L, 1.24 fold enrichment (6-mer frequency, TF over GST control). Also, the binding signal was 1.31 fold enrichment (6-mer frequency, TF over GST control) in the assay with ETS2; 1.22 fold enrichment (6-mer frequency, TF over GST control) with SPDEF; 1.27 fold enrichment (6-mer frequency, TF over GST control) with ETV7; 1.11 fold enrichment (6-mer frequency, TF over GST control) with ELF5; 1.23 fold enrichment (6-mer frequency, TF over GST control) with ETV3; 1.13 fold enrichment (6-mer frequency, TF over GST control) in the assay with ETV6.
